Screening results from PubChem BioAssay.
MCF10A rerep: induces DNA re-replication in MCF 10a normal breast cells | MCF 10A DNA re-replication, Hoechst nuclear intensity, 48 h | Potency, µM (top dose mostly 46.1 µM), for the others: top-dose activity, positive = re-replication, usual class: activators | hit rate 2.9% among 350,000; also: % of control where 0% means no effect; nearly all actives have a fitted effect of over 50% in size
ELG1 DNA repair: ELG1-dependent DNA repair inhibition; HEK293T ELG1-luciferase reporter, luminescence, 16 h; DNA damage induced by 5-fluorouridine; Potency, µM (highest dose often 46.1 µM), without a hit: top-dose activity change, negative = inhibition, actives largely listed as inhibitors; hit rate 2.3% among 330,000; also: % is scaled to controls: 0 for no effect and ±100 for the full control effect; nearly all actives have a fitted effect of over 55% in size
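Quantitative HTS, concentration-response format. 2,000 cells/well co-treated with 5-fluorouridine and compound, 16 hr in 5% CO2 at 37 °C; ONE-Glo luminescence read after 30 min.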
KB-3-1 cytotox: KB-3-1 parental cell cytotoxicity. AID 1347075. KB-3-1 viability, CellTiter-Glo ATP luminescence, 72 h. hit rate 1.4% among 400,000. Potency, µM (doses to about 46.1 µM), actives largely listed as cytotoxic; also: % is scaled to controls: 0 for no effect and ±100 for the full control effect; nearly all actives have a fitted effect of over 60% in size
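72 h, 37 °C compound treatment of KB-3-1 parental cells; CellTiter-Glo added, 10 min, luminescence read. Data corrected against DMSO-only plates and normalized before curve fitting.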
SW480 rereplic: DNA re-replication induction in SW480 cells | SW480 DNA re-replication, Hoechst DNA content imaging, 48 h | Potency, µM (highest dose often 46.1 µM), for inactives: at the top dose re-replication activation, hits mostly activators | hit rate 1.8% among 340,000 | AID 624297; also: % of control where 0% means no effect; nearly all actives have a fitted effect of over 55% in size
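Compounds, transferred as 23 nL by pin tool, were incubated with cells for 48 hr; DNA content per nucleus was then quantified by Hoechst staining and fluorescence plate imaging.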
KB-V1 MDR tox: kills drug-selected multidrug resistant KB-V1 cells | KB-V1 MDR cells viability, CellTiter-Glo, 72 h | Potency, µM (titrated, usually from 46.1 µM), usual class: cytotoxic | hit rate 3.4% among 400,000 | AID 1347076; also: % is scaled to controls: 0 for no effect and ±100 for the full control effect; nearly all actives have a fitted effect of over 60% in size
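Following 72 h at 37 degrees C with compound, KB-V1 cell viability was read by CellTiter-Glo luminescence, medium being phenol-red-free DMEM plus 10% FBS; concentration-response parameters came from normalized, curve-fitted qHTS data.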
The depositor's hits bear a star; i = inactive; u = inconclusive; x = not tested or not shown; ! = a repeat was not active; [ ] = remark or other dose. Sampled rows, rich in hits. Any-hit rate of the full collection: about 8.1%. Calls follow the shape of the dose curve; as a rule, active = well fitted curve in the direction sought with a large enough effect; inconclusive = small, poorly fitted or top-dose-only effect, or another doubt; inactive = no such curve, though single readings can be large; an effect the other way counts as inactive or inconclusive. Potency is read from the fitted curve at half-maximal effect.

SMILES	MCF10A rerep	ELG1 DNA repair	KB-3-1 cytotox	SW480 rereplic	KB-V1 MDR tox
CN1CCN(c2ccc(NC(=O)COc3ccc4ccccc4c3)cc2)CC1	16µM*	u	i	u	u
CCN(CC)c1ccc2nc3ccc(N)cc3[n+](-c3ccccc3)c2c1	u	u	0.73µM*	u	u
CCCCCC[n+]1ccccc1/C=C/c1ccc(N(C)C)cc1	x	x	u	x	i
O=C(NC(c1ccc(-c2ccccc2)cc1)c1cnccn1)C1CCN(CCN2C(=O)c3ccccc3C2=O)CC1 (stereo not given)	x	x	i	x	i
COc1ccc(NC(c2ccccc2)c2ccncc2)cc1 (stereo not given)	3%	26µM*	i	-11%	i
C[C@@H](NC(=O)c1nc[nH]c1C(=O)NCCCCCNC(=O)OC(C)(C)C)c1ccccc1	-9%	u	i	-1%	u
COc1ccc(Cn2c(N)c(C#N)c3nc4ccccc4nc32)cc1	7.3µM*	-3%	i	9.2µM*	u
CCCCC1C(=O)CC[C@H]2[C@@H]1CC(=O)[C@@H]2C/C=C\CCCC(=O)O (stereo not given in full)	64%	-12%	i	1.8µM*	i
CCCCOc1ccc(C(C)NC(=O)c2cccc(Nc3nc4ccccc4n4nnnc34)c2)cc1 (stereo not given)	x	x	i	x	i
COc1ccc(C2c3[nH]c4ccccc4c3C[C@H]3C(=O)N(C4CCN(Cc5ccccc5)CC4)CC(=O)N23)cc1OC (stereo not given in full)	u	-7%	u	18µM*	i
Cc1cc2c(c(C)nn2-c2ccccc2)c(=O)o1	u	u	i	11%	i
O=C(c1ccco1)N1CCN(C(=O)C2CCCc3c2[nH]c2ccc(Cl)cc32)CC1 (stereo not given)	u	10%	i	u	u
Cc1onc(-c2ccccc2)c1C(=O)NC1CC1	-19%	-2%	i	-46%	i
CCOC(=O)c1sc2nc(CC(=O)OC)nc(NCCN3CCOCC3)c2c1C	3%	u	u	-8%	3.7µM*
Cc1cc(C(=O)COc2cccnc2[N+](=O)[O-])c(C)n1Cc1cccs1	u	6%	u	11%	u
O=C(/C=C/c1ccccc1)CC(=O)c1ccccc1O	13µM*	u	i	u	u
S=C(NCCCc1cnc[nH]1)NCCCN(Cc1ccc(Cl)cc1)c1ccc(-c2ccccc2)cn1	x	x	u	x	i
CCOC(=O)n1c(=O)oc2cc(S(=O)(=O)N3CCCCC3)ccc21	u	7%	i	-6%	23µM*
CCC1NC(=O)c2ccccc2N1c1cccc(Cl)c1 (stereo not given)	-5%	x	i	-5%	u
O=c1c2c(-c3ccc(Cl)cc3)csc2nc2n1CCC2	11%	-3%	i	8%	18µM*
Cc1ccccc1OCC(=O)N1N=C(c2cccnc2)CC1(O)C(F)(F)F (stereo not given)	-11%	-17%	i	-6%	21µM*
CCN(CC)c1cc(C(F)(F)F)nc(-c2ccccn2)n1	u	u	i	u	18µM*
Nc1nc(CSC(=S)N2CCN(c3ccccc3)CC2)nc(Nc2ccccc2)n1	4%	u	i	132%	3.3µM*
CCn1c(O)c(N=NC(=O)CNC(=O)c2ccco2)c2ccccc21	2%	-14%	u	-7%	i
CCCCNC(=O)CSc1nc2ccc(Nc3nc(N4CCOCC4)nc(N4CCOCC4)n3)cc2s1	u	5.8µM*	i	6%	i
SMILES	MCF10A rerep	ELG1 DNA repair	KB-3-1 cytotox	SW480 rereplic	KB-V1 MDR tox
Cc1nc2ccccc2nc1SCC(=O)c1ccccc1	13%	u	u	-1%	2.6µM*
COC(=O)C1=CN(c2ccc3c(c2)OCO3)C(N)=C(C#N)C1c1ccccc1 (stereo not given)	x	x	7.3µM*	x	2.9µM*
O=S(=O)(c1ccc(Cl)cc1)c1nnn2c1nc(NCc1ccccc1)c1sccc12	x	x	i	x	i
Cn1c(Nc2ccc(Cl)cc2F)nc2cc(-c3ccccc3)sc2c1=O	x	x	u	x	i
CCCCn1ccnc1C(=O)c1cc(S(=O)(=O)N2CCOCC2)ccc1C	2%	6.5µM*	i	-2%	i
CCCc1cc(-c2ccc3c(c2)COc2c4ccccc4nn2-3)on1	16µM*	u	i	-3%	i
Clc1cccc(Cl)c1Cn1cnc(=NCc2ccco2)c2[nH]cnc21	u	-5%	i	9%	8.2µM*
